Experimental findings from the supplement of paper PMC10849652 are described below.

Of roughly 8,800 targets only a part is listed; those with a hit were picked by preference. About 0.5% of all pairs of compound and target were hits. Values without a mark were called inactive.

What all share (test): log2 fold change, soluble protein after heating vs DMSO (PISA); higher = thermal stabilisation; K562 lysate, 10 uM; active = over 0.2 and 3.5 SD of the protein, either way, in both replicates (recomputed)
Compound in experiment [1]: C=CC(=O)N1CCC[C@@H](n2nc(-c3ccc(Oc4ccccc4)cc3)c3c(N)ncnc32)C1 [ibrutinib]
In short, it runs like this:
(§1)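 Following dounce homogenisation of K562 pellets in PBS pH 7.4 with 1 mM MgCl2, crude extract at 1 mg/mL protein was incubated for 30 min with 10 μM compound. Aliquots were then heated for 3 min over 48°C-58°C and pooled, NP-40 was added to 0.5% at 4°C, and soluble protein was recovered as the supernatant at 21,000xg for 90 min. Channel-sum-equalised TMTpro 16plex LC-MS/MS quantified this protein. Each value, from duplicates, is a log-two fold change in thermal stability relative to solvent controls.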

Compound in experiment [2]: CC(=O)c1cnc2ccc(-c3cc(Cl)c(O)c(Cl)c3)nc2c1N[C@H]1CC[C@H](CN(C)C)CC1
In short, it runs like this: as §1

Compound in experiment [3]: CC(C)(C)Cn1c(N)nc2ccc(-c3[nH]c(C(C)(C)C)nc3-c3ccc(F)cc3)nc21 [ralimetinib]
In short, it runs like this:
as §1

Compound in experiment [4]: CC(C)(O)CC(=O)NCCn1ccc2ncnc(Nc3ccc(Oc4cccc(C(F)(F)F)c4)c(Cl)c3)c21
A digest of the protocol:
as §1

Compound in experiment [5]: CC(C)C1=C2N=C(C=C(N2N=C1)NCC3=CC=CC=C3)NCCCCCCN
In short, it runs like this:
as §1

Compound in experiment [6]: CC1=C(C(CC(=O)N1)C2=CC=C(C=C2)C(F)(F)F)C(=O)NC3=C(C=C4C(=C3)C=NN4)F
A digest of the protocol:
as §1

Compound in experiment [7]: CC1=C(C2=C(C=C1)C(=O)C3=CC=CC=C3N2CCCN)C
In short, it runs like this: as §1

Compound in experiment [8]: CC1=C(C=C(C=C1)NC(=O)C2=CC(=CC=C2)C(C)(C)C#N)NC3=CC4=C(C=C3)N=CN(C4=O)C
A digest of the protocol:
as §1

Compound in experiment [9]: CC1=C(C=C(C=C1)NC(=O)C2=CC(=CC=C2)N(C)C)NC(=O)C3=CC=C(C=C3)O
In short, it runs like this:
as §1

Compound in experiment [10]: CC1=CC=C(C=C1)SC2=C3C=C(SC3=CN=C2)C(=O)N
In short, it runs like this: as §1

UniProt P04114, sequence (P04114 whole entry, looked up): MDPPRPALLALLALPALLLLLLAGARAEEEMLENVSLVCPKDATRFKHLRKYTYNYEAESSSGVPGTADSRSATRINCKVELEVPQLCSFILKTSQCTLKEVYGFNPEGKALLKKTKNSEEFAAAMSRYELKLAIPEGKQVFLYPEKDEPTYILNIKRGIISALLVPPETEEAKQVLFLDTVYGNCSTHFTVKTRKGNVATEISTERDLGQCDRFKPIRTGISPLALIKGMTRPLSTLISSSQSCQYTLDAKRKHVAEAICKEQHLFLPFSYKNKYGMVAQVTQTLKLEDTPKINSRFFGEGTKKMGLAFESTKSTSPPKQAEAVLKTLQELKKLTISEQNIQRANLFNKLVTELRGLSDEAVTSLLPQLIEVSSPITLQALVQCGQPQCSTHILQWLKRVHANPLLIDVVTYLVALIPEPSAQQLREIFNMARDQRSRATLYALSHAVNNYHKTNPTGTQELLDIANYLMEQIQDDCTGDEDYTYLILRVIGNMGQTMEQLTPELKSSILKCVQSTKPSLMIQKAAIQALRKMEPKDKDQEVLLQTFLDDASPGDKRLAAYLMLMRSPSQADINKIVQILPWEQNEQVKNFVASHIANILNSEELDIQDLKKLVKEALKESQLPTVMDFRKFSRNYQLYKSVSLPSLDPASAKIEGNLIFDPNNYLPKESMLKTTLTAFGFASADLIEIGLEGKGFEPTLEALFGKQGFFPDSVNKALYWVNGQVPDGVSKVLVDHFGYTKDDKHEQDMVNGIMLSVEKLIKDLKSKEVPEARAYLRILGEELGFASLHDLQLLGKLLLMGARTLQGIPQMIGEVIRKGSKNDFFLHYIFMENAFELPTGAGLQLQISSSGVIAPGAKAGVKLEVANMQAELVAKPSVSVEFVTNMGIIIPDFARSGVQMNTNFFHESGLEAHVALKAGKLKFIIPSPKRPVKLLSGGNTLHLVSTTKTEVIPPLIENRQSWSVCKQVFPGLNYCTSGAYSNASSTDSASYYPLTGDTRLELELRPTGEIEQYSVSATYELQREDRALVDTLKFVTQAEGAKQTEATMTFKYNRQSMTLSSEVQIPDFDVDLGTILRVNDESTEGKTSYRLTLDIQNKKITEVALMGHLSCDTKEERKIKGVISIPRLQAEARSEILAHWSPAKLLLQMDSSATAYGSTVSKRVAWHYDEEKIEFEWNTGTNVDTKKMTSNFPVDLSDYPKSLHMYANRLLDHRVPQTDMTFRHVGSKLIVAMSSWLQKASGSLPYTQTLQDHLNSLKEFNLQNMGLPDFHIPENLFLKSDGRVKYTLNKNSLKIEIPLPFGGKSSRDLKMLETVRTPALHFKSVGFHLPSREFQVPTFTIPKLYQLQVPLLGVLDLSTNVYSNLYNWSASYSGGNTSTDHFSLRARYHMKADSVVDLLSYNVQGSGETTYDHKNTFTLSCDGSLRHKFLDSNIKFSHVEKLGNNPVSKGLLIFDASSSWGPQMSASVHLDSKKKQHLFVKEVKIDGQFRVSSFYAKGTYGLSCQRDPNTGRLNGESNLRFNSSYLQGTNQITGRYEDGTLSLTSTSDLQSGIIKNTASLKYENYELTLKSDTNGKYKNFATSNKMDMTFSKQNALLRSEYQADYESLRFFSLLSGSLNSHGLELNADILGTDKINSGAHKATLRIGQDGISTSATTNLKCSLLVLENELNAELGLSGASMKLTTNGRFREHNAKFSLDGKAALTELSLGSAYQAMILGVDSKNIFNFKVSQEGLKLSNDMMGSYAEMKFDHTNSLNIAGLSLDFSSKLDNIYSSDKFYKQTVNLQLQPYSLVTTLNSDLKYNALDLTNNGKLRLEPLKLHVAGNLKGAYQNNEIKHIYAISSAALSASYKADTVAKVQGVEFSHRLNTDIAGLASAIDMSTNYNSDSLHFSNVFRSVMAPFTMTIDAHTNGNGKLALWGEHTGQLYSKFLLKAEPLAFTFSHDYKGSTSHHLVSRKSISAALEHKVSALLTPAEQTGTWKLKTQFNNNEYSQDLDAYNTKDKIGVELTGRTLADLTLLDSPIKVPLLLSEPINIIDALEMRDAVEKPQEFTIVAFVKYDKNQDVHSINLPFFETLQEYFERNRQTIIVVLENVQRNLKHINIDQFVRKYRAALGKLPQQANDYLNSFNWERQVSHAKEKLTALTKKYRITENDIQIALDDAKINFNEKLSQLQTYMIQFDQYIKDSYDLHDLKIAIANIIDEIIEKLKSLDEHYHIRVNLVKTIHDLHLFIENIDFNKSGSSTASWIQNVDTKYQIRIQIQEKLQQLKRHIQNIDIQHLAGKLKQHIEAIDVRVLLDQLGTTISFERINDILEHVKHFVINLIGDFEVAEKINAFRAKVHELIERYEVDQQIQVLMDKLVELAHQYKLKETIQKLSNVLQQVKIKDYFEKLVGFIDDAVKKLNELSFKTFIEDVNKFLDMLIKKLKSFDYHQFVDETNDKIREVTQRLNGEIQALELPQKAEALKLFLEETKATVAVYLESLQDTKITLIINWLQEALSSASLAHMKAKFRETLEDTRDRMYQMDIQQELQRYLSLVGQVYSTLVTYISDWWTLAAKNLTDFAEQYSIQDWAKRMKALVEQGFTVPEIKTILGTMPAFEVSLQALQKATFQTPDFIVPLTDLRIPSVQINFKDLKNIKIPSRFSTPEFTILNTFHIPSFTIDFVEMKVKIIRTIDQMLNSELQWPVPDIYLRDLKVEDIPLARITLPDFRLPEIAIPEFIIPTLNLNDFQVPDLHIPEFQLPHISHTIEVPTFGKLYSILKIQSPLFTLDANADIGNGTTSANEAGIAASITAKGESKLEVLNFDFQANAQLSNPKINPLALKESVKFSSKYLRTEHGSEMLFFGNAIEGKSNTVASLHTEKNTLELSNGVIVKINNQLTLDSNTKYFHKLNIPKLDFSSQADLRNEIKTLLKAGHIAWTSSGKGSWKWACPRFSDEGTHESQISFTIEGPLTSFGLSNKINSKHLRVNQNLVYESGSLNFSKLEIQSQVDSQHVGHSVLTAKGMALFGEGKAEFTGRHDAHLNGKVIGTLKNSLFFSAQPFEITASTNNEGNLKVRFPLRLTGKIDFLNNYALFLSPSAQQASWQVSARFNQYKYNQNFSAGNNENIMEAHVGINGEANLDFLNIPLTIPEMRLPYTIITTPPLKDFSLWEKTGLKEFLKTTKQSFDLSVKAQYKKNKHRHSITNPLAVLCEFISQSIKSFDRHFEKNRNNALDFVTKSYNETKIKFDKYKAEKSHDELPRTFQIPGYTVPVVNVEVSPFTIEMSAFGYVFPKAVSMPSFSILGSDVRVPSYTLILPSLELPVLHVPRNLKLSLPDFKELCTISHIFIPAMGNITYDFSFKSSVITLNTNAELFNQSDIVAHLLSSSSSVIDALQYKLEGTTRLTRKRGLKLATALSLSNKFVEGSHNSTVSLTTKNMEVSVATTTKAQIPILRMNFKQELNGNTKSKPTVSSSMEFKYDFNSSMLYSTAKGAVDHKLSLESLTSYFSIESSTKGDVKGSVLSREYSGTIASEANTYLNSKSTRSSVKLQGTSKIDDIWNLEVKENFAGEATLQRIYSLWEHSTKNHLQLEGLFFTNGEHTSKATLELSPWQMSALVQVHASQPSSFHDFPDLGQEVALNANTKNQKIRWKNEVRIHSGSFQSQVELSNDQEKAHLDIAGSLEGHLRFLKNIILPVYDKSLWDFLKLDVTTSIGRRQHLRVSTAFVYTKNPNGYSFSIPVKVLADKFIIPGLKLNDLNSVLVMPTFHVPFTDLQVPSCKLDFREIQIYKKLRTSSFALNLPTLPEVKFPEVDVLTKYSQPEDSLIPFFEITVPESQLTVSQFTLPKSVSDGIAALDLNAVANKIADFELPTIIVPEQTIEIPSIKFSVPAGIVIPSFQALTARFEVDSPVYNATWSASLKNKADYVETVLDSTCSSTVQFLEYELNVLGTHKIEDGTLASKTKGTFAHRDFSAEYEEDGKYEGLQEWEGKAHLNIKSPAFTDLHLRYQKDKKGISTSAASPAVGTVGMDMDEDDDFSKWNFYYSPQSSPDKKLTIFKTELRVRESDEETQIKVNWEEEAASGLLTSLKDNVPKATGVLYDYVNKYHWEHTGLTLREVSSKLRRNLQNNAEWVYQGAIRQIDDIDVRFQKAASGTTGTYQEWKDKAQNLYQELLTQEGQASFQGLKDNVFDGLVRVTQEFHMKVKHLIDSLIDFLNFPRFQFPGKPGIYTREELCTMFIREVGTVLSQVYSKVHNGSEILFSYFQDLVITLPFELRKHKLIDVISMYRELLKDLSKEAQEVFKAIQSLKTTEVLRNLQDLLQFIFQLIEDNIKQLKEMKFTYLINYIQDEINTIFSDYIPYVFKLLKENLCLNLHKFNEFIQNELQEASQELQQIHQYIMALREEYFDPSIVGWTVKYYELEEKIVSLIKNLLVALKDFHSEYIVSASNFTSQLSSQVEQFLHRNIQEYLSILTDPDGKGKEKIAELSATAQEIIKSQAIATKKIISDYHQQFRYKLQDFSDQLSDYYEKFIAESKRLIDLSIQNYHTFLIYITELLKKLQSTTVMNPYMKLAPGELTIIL
UniProt P11310, sequence (P11310 whole entry, looked up): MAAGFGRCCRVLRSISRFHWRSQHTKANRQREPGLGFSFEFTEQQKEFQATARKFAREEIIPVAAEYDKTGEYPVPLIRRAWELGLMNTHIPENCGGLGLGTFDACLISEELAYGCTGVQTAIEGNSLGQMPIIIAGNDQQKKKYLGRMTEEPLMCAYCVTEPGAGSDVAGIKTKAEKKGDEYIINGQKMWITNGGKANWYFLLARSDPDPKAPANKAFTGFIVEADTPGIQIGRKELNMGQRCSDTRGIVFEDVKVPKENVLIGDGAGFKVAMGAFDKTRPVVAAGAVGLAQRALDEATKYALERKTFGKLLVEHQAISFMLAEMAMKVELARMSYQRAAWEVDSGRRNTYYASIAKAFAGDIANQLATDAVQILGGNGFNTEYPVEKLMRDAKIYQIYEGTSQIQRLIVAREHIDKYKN
UniProt P00568, sequence (P00568 whole entry, looked up): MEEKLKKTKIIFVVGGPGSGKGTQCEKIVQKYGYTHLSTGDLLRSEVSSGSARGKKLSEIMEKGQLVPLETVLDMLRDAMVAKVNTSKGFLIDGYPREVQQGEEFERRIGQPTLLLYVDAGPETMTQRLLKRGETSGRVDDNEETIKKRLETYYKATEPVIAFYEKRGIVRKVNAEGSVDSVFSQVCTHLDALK

Consider ANKRD10 (UniProt Q9NXR5), for which the log2 fold change is -0.076 in [1]; -0.172 in experiment [2]; 0.005 in experiment [3]; 0.042 in [4]; -0.023 in experiment [5]; 0.046 in [6]. The log2 fold change in experiment [7] was 0.004; in experiment [8] it was -0.008; in experiment [9], 0.046; in [10] it was -0.085.

In the case of ACADM isoform 2 (UniProt P11310), the log2 fold change in [1] is 0.151; in [2], 0.026; in experiment [3], -0.015; in [4], -0.047; in experiment [5], 0.396 (active); in experiment [6], -0.041. Also, the log2 fold change is -0.004 in experiment [7], -0.055 in [8], -0.019 in experiment [9] and 0.046 in [10].

In the case of ANKRD54 (UniProt Q6NXT1), the log2 fold change in experiment [1] was -0.054; in experiment [2], -0.002; in experiment [3], 0.063; in [4] it was -0.006; in experiment [5] it was 0.044; in experiment [6] it was 0.003. Further, the log2 fold change in experiment [7] was 0.001; in [8], -0.006; in experiment [9], 0.01; in experiment [10] it was -0.023.

For ANXA13 isoform 2 (UniProt P27216), the log2 fold change in experiment [1] was 0.051; in experiment [2], 0.092; in [3] it was 0.022; in experiment [4], 0.169; in experiment [5], -0.057; in experiment [6], -0.034. Further, the log2 fold change in experiment [7] was 0.062; in experiment [8] it was 0.053; in experiment [9], -0.001; in experiment [10], 0.06.

APAF1 (UniProt O14727): the log2 fold change in experiment [1] is 0.027; in [2], 0.063; in experiment [3], 0.031; in [4] it was -0.04; in experiment [5], 0.009; in experiment [6] it was 0.008. The log2 fold change in [7] is -0.005; in experiment [8] it was 0.003; in experiment [9], 0.002; in [10] it was 0.022.

Turning to ANXA2 isoform 2 (UniProt P07355), the log2 fold change in experiment [1] was -0.013; in [2], 0.012; in experiment [3] it was -0.009; in experiment [4], 0.033; in experiment [5] it was -0.01; in [6], 0.006. Besides, the log2 fold change in experiment [7] is 0.048; in [8], -0.024; in experiment [9] it was -0.01; in [10], 0.013.

Consider AP1G2 (UniProt O75843), for which the log2 fold change was 0.012 in [1]; -0.087 in experiment [2]; 0.069 in [3]; 0.013 in experiment [4]; -0.121 in experiment [5]; -0.109 in experiment [6]. The log2 fold change in experiment [7] is -0.156; in experiment [8], -0.011; in [9] it was 0.023; in experiment [10], -0.027.

As to ALDH2 (UniProt P05091), the log2 fold change in [1] was -0.001; in experiment [2] it was 0.081; in [3] it was 0.002; in [4], -0.012; in experiment [5], 0.199; in experiment [6], -0.013. For the same target, the log2 fold change in experiment [7] is 0.014; in [8] it was -0.081; in experiment [9], 0; in experiment [10] it was 0.01.

As to AK1 (UniProt P00568), the log2 fold change in experiment [1] is -0.001; in [2] it was 0.006; in [3], 0.006; in experiment [4], -0.021; in experiment [5], -0.029; in experiment [6], -0.008. The log2 fold change was 0.043 in experiment [7], -0.024 in experiment [8], -0.002 in experiment [9] and 0.009 in [10].

As to ACACA isoform 4 (UniProt Q13085), the log2 fold change in experiment [1] is 0.038; in experiment [2] it was 0.021; in experiment [3], 0.041; in experiment [4], 0.013; in experiment [5], 0.01; in experiment [6], -0.027. The log2 fold change was -0.002 in experiment [7], 0.021 in experiment [8], 0.048 in experiment [9] and 0.035 in experiment [10].

With AMMECR1 (UniProt Q9Y4X0), the log2 fold change in experiment [1] is -0.021; in experiment [2], -0.008; in [3], 0.006; in experiment [4], -0.016; in [5] it was 0.014; in [6], 0.009. Further, the log2 fold change in experiment [7] is -0.01; in experiment [8], -0.003; in experiment [9] it was -0.027; in [10], -0.039.

As for AKR1B1 (UniProt P15121), the log2 fold change in experiment [1] is 0.023; in experiment [2] it was -0.015; in experiment [3] it was 0.031; in experiment [4] it was -0.029; in experiment [5], -0.033; in experiment [6] it was -0.013. Also, the log2 fold change in [7] was 0.091; in experiment [8] it was -0.038; in experiment [9], 0.028; in experiment [10] it was 0.004.

On to ABCF3 (UniProt Q9NUQ8), for which the log2 fold change is 0.008 in [1]; 0.035 in [2]; 0.067 in experiment [3]; 0.046 in experiment [4]; -0.013 in [5]; 0.009 in [6]. Further, the log2 fold change in experiment [7] is -0.012; in experiment [8], -0.02; in experiment [9], 0.018; in experiment [10], 0.001.

Take APOB (UniProt P04114): the log2 fold change in experiment [1] is -0.025; in experiment [2], -0.016; in experiment [3], -0.052; in experiment [4], -0.195; in experiment [5], 0.011; in experiment [6], -0.02. In addition, the log2 fold change was -0.089 in experiment [7], 0.063 in experiment [8], -0.005 in experiment [9] and -0.036 in experiment [10].
